BAZ2B block – BAZ2B (human) inhibition. AID 504333. AlphaScreen BAZ2B-H3K14Ac peptide displacement. 4.4% of 360,000 active. Potency, µM (top dose mostly 114 µM), for inactives: at the top dose activity change, negative = inhibition, usual class: inhibitors; note: % is set by controls: 0 for no effect and ±100 for the full control effect; nearly all actives have a fitted effect of over 60% in size
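Protein-peptide AlphaScreen: BAZ2B 50 nM, b-H3K14Ac 50 nM, 1x PBS pH 7.4 + 0.01% Tween-20. Preincubation 30 min RT; cpd 30 min RT (top 110 uM); beads 20 min RT, light-protected.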
G9a block – inhibitors of human histone lysine methyltransferase G9a; Q96KQ7; G9a H3K9 monomethylation, AlphaScreen, 2 h; Potency, µM (doses to about 102 µM), for inactives: top-dose activity, negative = inhibition, usual class: inhibitors; 8.8% of 350,000 active; note: % is set by controls: 0 for no effect and ±100 for the full control effect; nearly all actives have a fitted effect of over 75% in size
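G9a (20 nM) preincubated 15 min RT with compounds, then 500 nM biotinylated H3K9 peptide and 20 uM SAM added; 2 h RT reaction. Monomethyl-H3K9 product detected by AlphaScreen with anti-H3K9me1 antibody, streptavidin donor and anti-rabbit IgG acceptor beads.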
Sfp inh – inhibitors of Bacillus subtilis Sfp phosphopantetheinyl transferase; Q9F4F7; Biochemical Sfp PPTase activity, qHTS; Potency, µM, for the others: largest response in the series, negative = inhibition, usual class: inhibitors; 3.5% of 310,000 active;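 note: the enzyme is Sfp with the accession as filed and its product quenches rhodamine fluorescence; 0% = enzyme reaction without inhibitor and -100% = no enzyme wells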
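Compounds were incubated with enzyme (final 15 nM) for 15 min at room temperature before substrate addition started the reaction. Fluorescence at 525 nm excitation, 598 nm emission was recorded immediately and after 30 minutes.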
HP1b binding inh – HP1-beta chromodomain-methylated histone interaction inhibition; Potency, µM (titrated, usually from 114 µM), inactives show at the top dose activity change, negative = inhibition, hits mostly inhibitors; P83916; AlphaScreen HP1-beta / biotin-H3K9me3 peptide binding; 0.56% of 390,000 active; note: nearly all actives have a fitted effect of over 70% in size
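AlphaScreen: HP1-beta (50 nM) preformed 30 min with biotin-H3(1-18)K9me3 peptide (50 nM) in PBS pH 7.4, 0.01% Tween-20. Compound added for 30 min at RT, then streptavidin donor/nickel chelate acceptor beads (10 ug/mL) for 30 min.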
JMJD2A Tudor inh – JMJD2A Tudor domain (human) inhibition. 4.4% of 390,000 active. AID 504339. O75164. Potency, µM (top dose mostly 114 µM), inactives show at the highest dose activity change, negative = inhibition, actives largely listed as inhibitors. AlphaScreen JMJD2A-Tudor / H3K4me3 peptide binding; note: % is set by controls: 0 for no effect and ±100 for the full control effect; nearly all actives have a fitted effect of over 50% in size
L3MBTL1 inh – blocks human L3MBTL1; Q9Y468; AlphaScreen L3MBTL1–H3K9me1 peptide binding; Potency, µM (doses to about 57.1 µM), for inactives: at the highest dose activity, negative = inhibition, actives largely listed as inhibitors; 0.66% of 230,000 active; AID 485360; note: % is set by controls: 0 for no effect and ±100 for the full control effect; nearly all actives have a fitted effect of over 60% in size
Target sequence (Q9Y468 whole entry, looked up): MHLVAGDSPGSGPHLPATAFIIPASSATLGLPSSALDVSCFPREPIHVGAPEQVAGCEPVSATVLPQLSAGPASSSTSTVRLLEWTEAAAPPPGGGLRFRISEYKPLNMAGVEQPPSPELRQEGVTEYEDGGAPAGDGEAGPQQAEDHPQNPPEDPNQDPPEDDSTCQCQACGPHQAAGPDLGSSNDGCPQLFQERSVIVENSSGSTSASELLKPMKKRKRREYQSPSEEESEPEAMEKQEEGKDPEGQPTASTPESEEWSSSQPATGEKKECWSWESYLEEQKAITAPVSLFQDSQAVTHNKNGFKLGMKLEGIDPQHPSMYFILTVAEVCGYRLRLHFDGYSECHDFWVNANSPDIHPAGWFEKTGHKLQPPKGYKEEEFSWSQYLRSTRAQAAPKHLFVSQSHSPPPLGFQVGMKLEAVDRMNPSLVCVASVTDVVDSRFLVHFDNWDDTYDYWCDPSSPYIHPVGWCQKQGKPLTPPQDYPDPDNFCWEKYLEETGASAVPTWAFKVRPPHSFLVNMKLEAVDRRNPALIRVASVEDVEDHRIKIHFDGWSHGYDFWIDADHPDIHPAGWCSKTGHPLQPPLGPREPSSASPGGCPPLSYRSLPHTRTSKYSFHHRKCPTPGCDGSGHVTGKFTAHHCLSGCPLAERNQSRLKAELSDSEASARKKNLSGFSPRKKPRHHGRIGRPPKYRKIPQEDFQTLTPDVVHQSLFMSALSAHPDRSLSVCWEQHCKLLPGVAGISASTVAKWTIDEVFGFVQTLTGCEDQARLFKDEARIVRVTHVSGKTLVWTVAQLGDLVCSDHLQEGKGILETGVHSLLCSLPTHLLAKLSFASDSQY
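Read-out is AlphaScreen signal from streptavidin donor and nickel chelate acceptor beads (10 ug/mL final each) bridging L3MBTL1 (50 nM) and biotinylated K9-monomethylated H3(1-15) peptide (75 nM), after 30 min compound exposure at room temperature.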
Active calls of the source: *; ? = inconclusive; / = not tested or not shown; [ ] = remark or other dose. The list is not random: actives were taken first. Their share in the collection is about 12%. Calls come from the whole dose curve; as a rule, active = well fitted curve in the direction sought with a large enough effect; inconclusive = small, poorly fitted or top-dose-only effect, or another doubt; inactive = no such curve, though single readings can be large; an effect the other way counts as inactive or inconclusive. Potency is the fitted concentration of half-maximal effect.

SMILES	BAZ2B block	G9a block	Sfp inh	HP1b binding inh	JMJD2A Tudor inh	L3MBTL1 inh
Cc1ccc(-n2c(C)c([N+](=O)[O-])c3ccc(O)cc32)cc1	-4.4%	50.1µM*	17.8µM*	/	/	2.8%
COc1cc(OC)cc(C(=O)Nc2ccc(S(=O)(=O)N3CCCCC3c3cccnc3)cc2)c1 (stereo unspecified)	-16.5%	-7.1%[59 µM]	/	8.1%[57 µM]	-20.0%	/
COc1ccc(Br)cc1C1Sc2ccccc2NC2=C1C(=O)c1ccccc12 (stereo unspecified)	/	-5.7%[59 µM]	/	18.3%	-8.3%	/
O=C(COc1ccc(F)cc1)Nc1ccccc1C(=O)OCc1cc(=O)n2nc(C3CC3)sc2n1	-23.8%	18.0%[59 µM]	/	33.0%	-1.3%	/
Cc1noc(C)c1S(=O)(=O)N1CCc2nc(COc3ccccc3)c3c(c2C1)CO[C@@H](C)C3	/	/	2.7%	/	/	/
Cc1cc(C)n2c(Nc3ccccc3)c(-c3ccccc3)nc2n1	-23.9%	-3.9%[59 µM]	/	27.7%	-13.7%	/
CC(Oc1ccccc1)C(=O)NC1=NCCS1 (stereo unspecified)	-28.3%	?	10.1%	17.7%	31.6µM*	0.8%[11.4 µM]
CC(O)CNc1nc2sc3c(c2c(=O)n1Cc1ccco1)CCCCC3 (stereo unspecified)	-5.2%	/	?	10.1%	-20.3%	-2.8%
COc1ccc(NC(=S)NNc2ccc(S(=O)(=O)Nc3ccccc3C(=O)O)cc2[N+](=O)[O-])cc1	7.08µM*	/	79.4µM*	11.2µM*	?	?
Cc1cc(C)nc(SCC(=O)Nc2cccc(S(=O)(=O)N(C)C)c2)n1	-8.3%	-13.3%	15.4%	16.9%	-11.7%	10.0%
Cc1cc(C)c(C#N)c(SCC(=O)c2cccs2)n1	12.1%	27.0%[2.33 µM]	11.8%	133.7%	-2.4%	/
Cn1c(=O)c2c(nc(SCC(=O)Nc3ccc(F)cc3)n2Cc2ccccc2F)n(C)c1=O	-10.9%	-35.1%[59 µM]	/	20.0%	-4.1%	/
O=C(Nc1nnc(-c2ccc(Cl)cc2)o1)C1=COCCO1	50.1µM*	47.8%[59 µM]	17.0%	27.8%	?	-15.8%
CCOC(=O)c1ccc(Nc2nc(=O)c3cccnc3s2)cc1	-2.1%	28.2µM*	17.4%	28.3%	-5.7%	3.2%
CC(C)(C)OC(=O)C1=NOC2(C=CC(=O)C=C2)C1	/	/	4.8%	/	/	/
O=c1[nH]c2ccc(S(=O)(=O)N3CCN(S(=O)(=O)c4c(F)cccc4F)CC3)cc2[nH]c1=O	/	/	/	/	-30.1%	/
CN(C)CCCN(C(=O)/C=C/c1cccs1)c1nc2ccc(F)cc2s1	/	?	-26.7%	47.2%	37.6%	/
COC(=O)c1ccc(C)c(NC(=O)CCc2ccc(OC)c(OC)c2)c1	-4.9%	50.1µM*	7.4%	16.9%	-21.2%	-0.5%
COc1ccc(CCNC(=O)c2nnn(CC(=O)Nc3ccc(C)cc3C)c2N)cc1OC	79.4µM*	-10.5%[59 µM]	?	39.8%	-28.6%	/
CCN(c1cccc(C)c1)S(=O)(=O)c1ccc2[nH]cc(C(=O)NCCCOC)c(=O)c2c1	1.3%	-14.9%[59 µM]	/	15.4%	-6.4%	/
CC1=NN(c2ccc(C)cc2)C(=O)/C1=C\c1ccc(Br)s1	0.3%	?	-7.2%	?	-35.5%	?
COc1ccc(OCC#CCNC(C)(C)C)cc1	56.2µM*	7.94µM*	?	?	39.8µM*	/
COC(=O)CN1C(=O)[C@H]2[C@@H](c3ccc(C)o3)N3C(=O)CN(Cc4ccccc4)C(=O)[C@@]3(C)[C@H]2C1=O	-22.4%	44.7µM*	44.7µM*	37.4%	-21.8%	2.5%
O=C(Nc1nnc(-c2ccncc2)o1)C1CCCCC1	50.1µM*	?	-1.8%	34.2%	20µM*	-14.5%
CCOc1ccc(CN2CCNC(=O)C2CC(=O)NCCc2ccccn2)cc1 (stereo unspecified)	-4.2%	56.2µM*	-8.8%	46.4%	-6.2%	8.0%
SMILES	BAZ2B block	G9a block	Sfp inh	HP1b binding inh	JMJD2A Tudor inh	L3MBTL1 inh
Cc1cccc(NCc2nnc3n2CCCCC3)c1C	1.9%	-0.4%[59 µM]	/	16.7%[57 µM]	-21.1%	/
O=C(CSc1nc2ccccc2[nH]1)Nc1ccc(F)c(F)c1	8.5%	1.1%[59 µM]	-3.3%	11.3%	-16.6%	/
Cc1ccc(CCNC(=O)c2ccc(CSCc3ccccc3C)o2)cc1	32.5%	15.7%[59 µM]	/	57.4%	-22.9%	/
CN(C)c1ccc(CNC(=O)C2CCN(S(=O)(=O)c3ccc4c(c3)CCCC(=O)N4)CC2)cc1	?	44.7µM*	1.8%	2.6%	?	/
CCOc1ccc(CC(=O)NNC(=S)NC2CCCCC2)cc1OCC	2.6%	14.2%[59 µM]	28.4%	53.0%	0.7%	13.7%
CC12CCC(=O)N1C(C(=O)Nc1nc3ccc(S(C)(=O)=O)cc3s1)CS2 (stereo unspecified)	-9.7%	?	13.1%	25.6%	-10.3%	/
CCCNC(=O)C(NS(=O)(=O)c1ccc2c(c1)c(=O)n(C)c(=O)n2C)c1ccccc1 (stereo unspecified)	-1.9%	39.8µM*	12.5%	36.8%	-12.8%	4.1%
COc1ccc(CC(=O)Nc2ccccc2N2CCCC2)cc1	?	/	-2.6%	7.3%	-35.7%	/
O=C(O)CSc1nnc(-c2cccs2)n1-c1ccc(Cl)cc1	-18.4%	?	26.1%	?	17.8µM*	/
CCCCN(CC)CCCNC(=O)c1cc2cc3ccc(C)cc3nc2o1	-8.1%	11.3%	0.0%	-11.9%	-2.8%	/
Cc1ccc(CSc2ncc(Cl)c(C(=O)Oc3ccc(F)cc3)n2)cc1	60.6%	79.7%[59 µM]	/	63.8%	13.2%	/
CNc1nc(-c2ccc3c(c2)CCN3C(=O)c2ccc(F)cc2)cs1	?	31.6µM*	-5.3%	9.2%	-27.1%	9.4%
COc1ccc(C2CC(c3ccc4ccccc4c3)=NN2C(=O)CNC2CCCCC2)cc1 (stereo unspecified)	56.2µM*	10µM*	-63.6%	?	22.4µM*	-27.4%
COc1ccc(CCN(C)CCC(=O)Nc2cc(C)ccc2C)cc1OC	46.0%	12.7%[59 µM]	-18.8%	24.3%	-21.3%	29.0%
O=C(CSc1ncnc2scc(-c3ccccc3)c12)N1CCN(Cc2ccc3c(c2)OCO3)CC1	?	44.7µM*	-16.7%	?	?	?
O=C(N/N=C1/C(=O)c2cccc3cccc1c23)c1ccc(Cl)cc1	50.1µM*	?	44.7µM*	-9.1%	35.5µM*	/
CCCN(C(=O)CCc1nc(-c2ccc(C)cc2)no1)c1ccc(OCC)cc1	68.5%	71.5%[59 µM]	/	80.6%	62.7%	/
CC(C)(C)NC(=O)CSc1ncnc2c1nnn2Cc1ccccc1Cl	-0.8%	-31.7%	3.3%	-2.3%	50.1µM*	-4.3%
CC(=O)c1sc2nsc(SCCN3CCCC3)c2c1N	?	-75.5%[59 µM]	39.8µM*	?	89.1µM*	?
Cc1cccc(NC(=O)c2nc(S(C)(=O)=O)ncc2Cl)c1	-1.2%	8.91µM*	/	36.1%	-25.6%	/
NC(=O)CCCCC(=O)OCCCc1cccs1	?	-5.8%[59 µM]	17.8%	4.4%	89.1µM*	35.3%[11.4 µM]
